FMDV inh – foot and mouth disease virus antiviral activity; FMDV antiviral cell-based qHTS; Potency, µM (doses to about 57.9 µM), for inactives: at the top dose activity change, negative = inhibition, usual class: inhibitors; 1.2% of 410,000 active; calls by dose curve; tested in HEK293T cells; note: read-out not given here; potency is the fitted concentration of half-maximal effect; nearly all actives have a fitted effect of over 45% in size
Vaccinia mCherry – inhibitors of vaccinia virus infection (mCherry reporter signal); Vaccinia virus mCherry reporter infection, fluorescence; Potency, µM (top dose mostly 36.5 µM), for the others: at the highest dose activity change, negative = inhibition, actives largely listed as inhibitors; 0.63% of 310,000 active; AID 720579; calls by dose curve; tested in A549 cells; note: potency is the fitted concentration of half-maximal effect; nearly all actives have a fitted effect of over 35% in size
HCMV antiviral – blocks human cytomegalovirus replication; HFF cells, HCMV-luciferase reporter, 72 h; stronger effect = lower value; activity change, negative = inhibition, % at 57.5 µM; 4.5% of 410,000 active; AID 1259415; in the data active = activity change below about -60%; inconclusive = no clear call, values can overlap the other calls; inactive = above about -39%
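Two compound doses tested in HFFs infected with HCMV-luciferase, MOI 1 PFU/cell, 72 h at 37C. Lysate luminescence read with OneGlo; data normalized against buffer-only and 10uM Salinomycin inhibitor controls.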
VACV Venus inh – inhibitors of vaccinia virus (Venus reporter) | Potency, µM (highest dose often 36.5 µM), without a hit: at the highest dose activity change, negative = inhibition, actives largely listed as inhibitors | Vaccinia virus Venus reporter expression, fluorescence | 0.46% of 330,000 active; calls by dose curve; tested in A549 cells; note: potency is the fitted concentration of half-maximal effect; nearly all actives have a fitted effect of over 30% in size
HCV inh – blocks hepatitis C virus. Potency, µM (doses to about 41.8 µM), inactives show at the highest dose activity change, negative = inhibition, most hits filed as inhibitors. Huh7.5.1 HCVcc-Cre infection, luciferase reporter, 44 h. 3.4% of 340,000 active; active = well fitted inhibition curve with a large enough effect; inconclusive = small, poorly fitted or top-dose-only effect, or another doubt; inactive = no such curve, though single readings can be large or run the other way; note: potency is the fitted concentration of half-maximal effect
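After 44 h co-culture of compound, cells and HCVcc-Cre (~0.5 moi), substrate is added for 15 min at room temperature and luciferase measured over 15 sec. Cells were seeded at 1,000/well and pre-cultured 4 h.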
* = called active by the depositor; ! = not active in a repeat; [ ] = another dose, or the depositor's remark. A selection: hits, their analogues and other compounds. The true share with any hit is near 7.3%. % is set by controls: 0 for no effect and ±100 for the full control effect.

For CCOC(=O)c1cc(-c2ccc(OC)c(S(=O)(=O)NCc3ccccc3Cl)c2)on1 the results were FMDV inh 26%, Vaccinia mCherry -10%, HCMV antiviral inconclusive and VACV Venus inh -12%.
Screening CC1(C(=O)OCC(=O)Nc2ccc3ccccc3c2)CC1(Cl)Cl (centres undefined) returned FMDV inh 6%, Vaccinia mCherry -10%, HCMV antiviral -17, VACV Venus inh -16% and HCV inh inconclusive.
COc1ccc(NC(=S)/N=C(\N)Nc2nc(C)c3ccc(C)cc3n2)cc1 was read as FMDV inh inconclusive, HCMV antiviral -35 and HCV inh 11µM*.
O=C1c2cccc(OCC(=O)N3CCCc4ccccc43)c2CCN1Cc1ccc(F)cc1 was read as FMDV inh 20µM*, Vaccinia mCherry -8%, HCMV antiviral -40, VACV Venus inh -12% and HCV inh inconclusive.
Cc1occc1C(=O)NCCN1Cc2ccccc2OC(c2ccccc2F)C1 (centres undefined) was read as FMDV inh 4%, Vaccinia mCherry -9% and VACV Venus inh 2%.
Screening Cc1ccccc1Nc1nnc(SCC(=O)NCC2CCCO2)s1 (centres undefined) returned FMDV inh -13%, Vaccinia mCherry -16%, HCMV antiviral -35, VACV Venus inh -12% and HCV inh 12%.
CCC1CN(S(=O)(=O)c2cc(-c3onc(C)c3C)ccc2C)c2cc(Cl)ccc2O1 (centres undefined) was read as FMDV inh -16%, Vaccinia mCherry -18%, HCMV antiviral -67* and VACV Venus inh -11%.
Cc1ccc2cc(CN(C)C(=O)c3cccc(Cl)c3)c(=O)[nH]c2c1 was read as FMDV inh -1%, Vaccinia mCherry inactive, HCMV antiviral 4 and VACV Venus inh -17%.
`CCCCOC(=O)c1ccc(NC(=O)c2cc3c(=O)n4cccc(C)c4nc3s2)cc1` gave FMDV inh -4%, Vaccinia mCherry -5%, HCMV antiviral 29 and VACV Venus inh 4%.
Screening CCCCn1c2c(c(=N)c3c1CCC3)CCC2 returned FMDV inh inconclusive, HCMV antiviral -89*, VACV Venus inh inconclusive and HCV inh inconclusive.
Cc1ccc(N2C(S)=C(C#N)C(=O)NC23CCCCC3)cc1 was read as FMDV inh 15%, Vaccinia mCherry -10%, HCMV antiviral -60*, VACV Venus inh -6% and HCV inh 13%.
Screening Cc1ccsc1C(=O)N1CCCC1(C)C(=O)NCC(C)C (centres undefined) returned FMDV inh -11%, Vaccinia mCherry 42%, HCMV antiviral 21 and VACV Venus inh -2%.
`CCCCNC(=O)COC(=O)c1c2c(nc3ccccc13)/C(=C/c1cccs1)CC2` gave FMDV inh 19%, Vaccinia mCherry -13%, HCMV antiviral 78, VACV Venus inh inconclusive and HCV inh 2.2µM*.
CCOC(=O)c1ccc(N2C(=O)c3n[nH]c(-c4cccs4)c3C2c2ccc(OC)cc2OC)cc1 (centres undefined) was read as FMDV inh inconclusive, Vaccinia mCherry 13µM*, HCMV antiviral -92* and VACV Venus inh inconclusive.
Screening Cc1cc(=O)n2c3ccccc3n(CC(O)CN3CCOCC3)c2c1C#N (centres undefined) returned FMDV inh -24%, Vaccinia mCherry -8%, HCMV antiviral -16, VACV Venus inh -9% and HCV inh inconclusive.
Screening O=C(Nc1cccc([N+](=O)[O-])c1)N1CCN(c2ccccc2)CC1 returned FMDV inh -14%, Vaccinia mCherry -22%, HCMV antiviral -64*, VACV Venus inh -10% and HCV inh inconclusive.
Screening COc1cc2c(c(OC)c1OC)-c1ccc(O)c(=O)cc1[C@@H](NC(C)=O)CC2 returned FMDV inh -17%, Vaccinia mCherry -21%, HCMV antiviral -37, VACV Venus inh -17% and HCV inh -24%.
Cc1ccc(C(=O)OCC(=O)N2CCOCC2)cc1 was read as FMDV inh 32%, Vaccinia mCherry 15%, HCMV antiviral -23, VACV Venus inh 6% and HCV inh 7%.
`CNC(=O)CN1C(=O)c2cccc3cccc1c23` gave FMDV inh -23%, HCMV antiviral -13, VACV Venus inh -3% and HCV inh -1%.
`Cc1ccc(N2C(=O)c3cccc4c(N)ccc(c34)C2=O)c2cccnc12` gave FMDV inh -17%, HCMV antiviral active and HCV inh 14%.
Screening CCOC(=O)C1CCC(CN(Cc2ccc(Cl)cc2)S(=O)(=O)c2ccc(Br)cc2)CC1 (centres undefined) returned FMDV inh -29%, Vaccinia mCherry 5%, HCMV antiviral -2 and VACV Venus inh 6%.
`COc1ccc(CCNC(=S)NCCc2ccc(OC)c(OC)c2)cc1OC` gave FMDV inh inconclusive, Vaccinia mCherry inactive, HCMV antiviral -22, VACV Venus inh -13% and HCV inh inconclusive.
Screening CS(=O)(=O)c1ccc(C(=O)OCC(=O)N2CCOCC2)cc1[N+](=O)[O-] returned FMDV inh inconclusive and HCMV antiviral -80*.
Oc1c(Cl)cc(Cl)cc1/C=N/NC(=S)NC1CC2C=CC1C2 (centres undefined) was read as FMDV inh -24%, Vaccinia mCherry inconclusive, HCMV antiviral -68*, VACV Venus inh inconclusive and HCV inh inconclusive.
For CCOc1ccc(NC(=O)CC2C(=O)N(CC)C(=S)N2CCN2CCOCC2)cc1 (centres undefined) the results were FMDV inh -2%, Vaccinia mCherry -10%, HCMV antiviral 26, VACV Venus inh 4% and HCV inh 4%.
Nn1c(SC/C=C/c2ccccc2)nnc1-c1ccncc1 was read as FMDV inh -24%, Vaccinia mCherry inactive, HCMV antiviral -69*, VACV Venus inh -15% and HCV inh 15%.
`O=[N+]([O-])c1cc([N+](=O)[O-])c(Oc2cccnc2Br)cc1NN1CCCCC1` gave FMDV inh inconclusive, Vaccinia mCherry 13µM*, HCMV antiviral 13, VACV Venus inh inconclusive and HCV inh -5%.
For COC(=O)c1ccccc1NC(=O)C(C)n1nc(C)c2c(C)n(-c3ccccc3)nc2c1=O (centres undefined) the results were FMDV inh 0%, HCMV antiviral inconclusive and HCV inh -16%.
For CCC1CN(C(=O)Nc2cc(C)ccc2OC)c2cc(Cl)ccc2O1 (centres undefined) the results were FMDV inh -20%, Vaccinia mCherry 5%, HCMV antiviral -61* and VACV Venus inh -4%.
COc1cc(OC)c(C(=O)NCc2nc(-c3ccccc3)no2)cc1OC was read as FMDV inh -26%, Vaccinia mCherry inactive, HCMV antiviral inconclusive and VACV Venus inh -3%.
`O=[N+]([O-])c1cc(-n2cnnn2)ccc1N1CCC(Cc2ccccc2)CC1` gave FMDV inh inconclusive, HCMV antiviral -103* and HCV inh inconclusive.
Screening c1cncc(CNc2ncnc3ccc(-c4ccoc4)cc23)c1 returned FMDV inh 0% and HCMV antiviral -83*.
For O=S(=O)(Nc1ccc2c(c1)nc1n2CCN(Cc2ccccc2)C1)c1ccc(Cl)cc1 the results were FMDV inh -5%, HCMV antiviral 45 and HCV inh 11µM*.

Bioassay records from PubChem.
